AmpC detergent – inhibitors of E. coli AmpC beta-lactamase with detergent; AmpC hydrolysis of nitrocefin, absorbance 480 nm, 0.01% Triton; Potency, µM (top dose mostly 114 µM), without a hit: top-dose activity change, negative = inhibition, actives largely listed as inhibitors; 370,000 compounds, 0.041% hits;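 further: 0% = no-compound wells and -100% = no-enzyme wells; nearly all actives have a fitted effect of over 25% in size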
Target sequence (P00811 whole entry, looked up): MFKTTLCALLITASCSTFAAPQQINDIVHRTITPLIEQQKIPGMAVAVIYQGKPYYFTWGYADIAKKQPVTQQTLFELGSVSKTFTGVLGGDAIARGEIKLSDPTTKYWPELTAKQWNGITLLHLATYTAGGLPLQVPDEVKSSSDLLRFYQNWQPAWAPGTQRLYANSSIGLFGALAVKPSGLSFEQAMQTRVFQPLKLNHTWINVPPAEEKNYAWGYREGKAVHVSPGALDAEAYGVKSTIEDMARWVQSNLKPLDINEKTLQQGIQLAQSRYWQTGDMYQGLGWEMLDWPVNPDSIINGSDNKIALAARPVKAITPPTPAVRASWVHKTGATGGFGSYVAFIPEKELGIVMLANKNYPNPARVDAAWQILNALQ
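20 mM phosphate pH 7.0 + 0.01% (detergent screen) or 0.0001% Triton X-100; 5.3 nM AmpC reagent; cpd preinc 15 min RT; nitrocefin (800 uM stock) to start; A480 q20 s × 4 min; Activity was normalised to no-enzyme and no-compound control wells.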
Sm TGR block – blocks Schistosoma mansoni thioredoxin glutathione reductase. Q962Y6. purified TGR, DTNB reduction, TNB absorbance 405 nm. Potency, µM (doses to about 114 µM), without a hit: at the highest dose activity change, negative = inhibition, usual class: inhibitors. 360,000 compounds, 3% hits. AID 485364; further: nearly all actives have a fitted effect of over 60% in size
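First, TGR (20 nM dispensed) and NADPH were mixed with compound. Second, a 15 min room-temperature incubation followed. Third, further NADPH and then DTNB were added to start the reaction. Finally, TNB absorbance was monitored kinetically.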
FBPA Giardia inh – inhibitors of Giardia lamblia fructose-1,6-bisphosphate aldolase | AID 2451 | 290,000 compounds, 0.71% hits | A8B2U2 | purified Giardia FBPA | Potency, µM (highest dose often 59.6 µM), inactives show at the top dose activity, negative = inhibition, most hits filed as inhibitors; further: nearly all actives have a fitted effect of over 55% in size
Target sequence (A8B2U2 whole entry, looked up): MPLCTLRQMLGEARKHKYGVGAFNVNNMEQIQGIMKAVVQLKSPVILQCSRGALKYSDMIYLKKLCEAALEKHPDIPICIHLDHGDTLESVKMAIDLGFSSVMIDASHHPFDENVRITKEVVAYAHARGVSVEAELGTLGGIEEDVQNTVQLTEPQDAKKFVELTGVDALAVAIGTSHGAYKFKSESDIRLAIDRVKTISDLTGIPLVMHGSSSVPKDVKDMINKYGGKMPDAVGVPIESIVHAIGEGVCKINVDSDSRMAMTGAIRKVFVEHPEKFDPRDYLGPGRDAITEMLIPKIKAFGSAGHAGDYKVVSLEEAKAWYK
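40 nM FBPA preincubated 10 min at RT with compound (up to 57.5 uM final), then substrate plus GAPDH/TPI/NAD/arsenate coupling and diaphorase/resazurin added. Fluorescence read after 20 min at RT, 525/598 nm.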
AmpC inh no detg – inhibitors of E. coli AmpC beta-lactamase without detergent. AmpC nitrocefin hydrolysis, absorbance 480 nm, 0.0001% Triton. P00811. 330,000 compounds, 0.52% hits. Potency, µM (titrated, usually from 57.1 µM), inactives show top-dose activity change, negative = inhibition, hits mostly inhibitors;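 further: plate controls were no compound for no effect and no enzyme for full effect; nearly all actives have a fitted effect of over 20% in size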
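AmpC (5.3 nM in the dispensed reagent) in 20 mM phosphate pH 7.0 with 0.01% (detergent screen) or 0.0001% Triton X-100 was preincubated with compounds for 15 min at room temperature. Nitrocefin was then added from an 800 uM solution, and hydrolysis was followed at 480 nm.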
* = called active by the depositor; ? = inconclusive; . = not tested or not shown; [ ] = another dose, or the depositor's remark. This is a sample that favours compounds with a hit; in the whole collection about 3.6% have one here. The call rests on the fitted dose curve; in most records, active means well fitted curve in the direction sought with a large enough effect; inconclusive means small, poorly fitted or top-dose-only effect, or another doubt; inactive means no such curve, though single readings can be large; an effect the other way counts as inactive or inconclusive. Unless noted, on the % scale 0 is the no-effect control and ±100 the full control effect; potency means the concentration at half of the fitted maximal effect.

SMILES	AmpC detergent	Sm TGR block	FBPA Giardia inh	AmpC inh no detg
COc1cc2c(cc1OC)CN(C(=O)c1ccc([N+](=O)[O-])o1)CC2	-1.1%	28.2µM*	-22.8%	4.3%
Cc1cc(C(=O)N/N=C/c2cc(Br)c(Br)o2)n[nH]1	-3.1%	10µM*	-18.7%	-18.9%
CCOC(=O)c1c(NC(=O)Cc2ccccc2)sc2c1CCN(CC)C2	?	-4.0%	?	113.5%
CN1c2ccccc2C(C)(C)[C@]12C=Cc1cc(O)ccc1O2	-5.5%	-30.2%	-22.6%	-34.2%
C/C(N)=C(/C#N)C(=O)CN1C(=O)NC(Cc2c[nH]c3ccccc23)C1=O (configuration not stated)	?	5.1%	-8.4%	-15.0%
CC(=O)Nc1ccc(S(=O)(=O)N2CCC(NC(=O)C(Cc3cccc(F)c3)NC(C)=O)CC2)cc1 (configuration not stated)	3.1%	44.7µM*	.	21.2%
O=C(O)CCSCCCN1C(=O)c2cccc3cccc(c23)C1=O	3.3%	2.6%	?	-24.3%
CCOC(=O)c1c(C)[nH]c(C=Nc2ccccc2)c1O	-0.4%	31.6µM*	?	-6.8%
CCOc1ccc(N2CC(C(=O)NCc3ccco3)CC2=O)cc1 (configuration not stated)	-16.1%	0.8%	8.0%	-1.4%
COc1ccc(/C=C/C(=O)c2ccc3c(c2)OCCO3)cc1[N+](=O)[O-]	?	4.0%	1.8%	-26.3%
O=C(O)c1ccc(/C=N/NC(=O)C(O)(c2ccccc2)c2ccccc2)cc1	-7.7%	1.7%	-10.5%	-10.3%
Cc1ccc(-c2nc(CS(=O)(=O)CC(=O)NC3CCCCC3C)c(C)o2)cc1 (configuration not stated)	-14.7%	35.5µM*	0.0%	1.7%
C=CCSc1nc2c(c(-c3ccsc3)c1C#N)CN(C)CC2	2.3%	10µM*	-19.7%	1.8%
O=C(CN1C(=O)COc2ccc(S(=O)(=O)Nc3ccccc3)cc21)NCc1ccccc1Cl	21.5%	2.1%	.	.
c1ccc(-c2ccccc2OCCOCCN2CCOCC2)cc1	-1.3%	6.5%	14.1µM*	42.3%
COCCn1c(C)cc(O)c(C(c2ccccc2)N2CCN(C)CC2)c1=O (configuration not stated)	2.9%	6.31µM*	.	.
CCOC(=O)c1c(C)oc2ncnc(Nc3ccc(OC)c(OC)c3)c12	8.6%	8.8%	.	.
O=C(CCNc1cccc(C(F)(F)F)c1)c1ccco1	-6.5%	3.55µM*	-5.4%	-4.2%
CN(C)c1ccc(C2Nc3cccc4cccc(c34)N2)cc1	-7.0%	31.6µM*	-19.5%	-39.6%
COc1cc(/C=C/[N+](=O)[O-])ccc1O	-0.1%	35.5µM*	?	-43.3%
CCOc1ccccc1CNC(=O)CCc1cn(Cc2ccc(Cl)cc2)c2ccccc12	21.3%	2.6%	.	.
Cc1ccc(-c2nc(CS(=O)CC(=O)NC(C)CCc3ccccc3)c(C)o2)cc1 (configuration not stated)	-3.0%	8.91µM*	.	183.9%
O=C(NC1CCCCC1)c1ccc(S(=O)(=O)NCc2ccco2)cc1	-10.1%	44.7µM*	0.9%	-27.1%
c1ccc(Cn2ncc3c(N4CCN(C(c5ccccc5)c5ccccc5)CC4)ncnc32)cc1	?	44.7µM*	-3.9%	-0.4%
CC(C)[C@H]1C(=O)N2CCC[C@H]2[C@]2(O)O[C@](NC(=O)[C@@H]3C=C4c5cccc6[nH]cc(c56)C[C@H]4N(C)C3)(C(C)C)C(=O)N12	-12.8%	7.94µM*	?	115.5%
SMILES	AmpC detergent	Sm TGR block	FBPA Giardia inh	AmpC inh no detg
CCOc1ccc(C(c2c(O)cc(C)n(CCOC)c2=O)N2CCC(C)CC2)cc1 (configuration not stated)	1.9%	20µM*	.	.
CCc1ccc(S(=O)(=O)/N=C2\C=C(Nc3cccc(C(=O)O)c3)C(=O)c3ccccc32)cc1	-0.3%	-22.5%	.	-23.9%
CCc1ccc(S(=O)(=O)/N=C2/C=C(Sc3ncn[nH]3)C(=O)c3ccccc32)cc1	-6.8%	0.316µM*	0.792µM*	20µM*
CCOC(=O)CNC(=O)CSc1ccc2nnc(-c3ccc(F)cc3)n2n1	?	-1.6%	-0.6%	-15.2%
CN1CCc2nc(SCc3ccccc3Br)c(C#N)cc2C1	6.8%	22.4µM*	-17.0%	31.9%
CC[n+]1c(C)cc(C)n1-c1ccccc1	2.4%	8.8%	1.7%	-18.1%
Oc1ccccc1/C=N/c1c(-c2ccco2)nc2ccccn12	-12.4%	50.1µM*	?	154.5%
Cc1nc([N+](=O)[O-])c(Br)n1CC(=O)c1ccccc1	4.1%	3.98µM*	5.3%	-10.2%
CCCCn1c(CN2C(=O)c3ccccc3C2=O)nc2ccccc2c1=O	-8.5%	0.0%	2.4%	-0.5%
CC(C)C[C@H]1C(=O)N2CCC[C@@H]2[C@]2(O)O[C@](NC(=O)[C@@H]3C=C4c5cccc6[nH]c(Br)c(c56)C[C@H]4N(C)C3)(C(C)C)C(=O)N12	.	.	-21.3%	.
Oc1cc(-n2cccn2)c(O)cc1-n1cccn1	-7.2%	3.55µM*	?	-25.2%
CCc1ccccc1NC(=O)Cn1c(=O)n(-c2ccc(C)cc2)c(=O)c2cc(OC)c(OC)cc21	16.9%	4.5%	.	.
COc1ccc(N2C(=O)CC(Sc3ncccc3C(=O)O)C2=O)cc1 (configuration not stated)	-0.5%	?	3.6%	-14.8%
CCOC(=O)c1ccc(NC(=O)Cn2cc(C(=O)C3CC3)c3ccccc32)cc1	24.1%	12.5%	.	.
O=C1C=CC(=O)c2c(O)c(Cl)c(Cl)c(O)c21	.	.	12.6µM*	.
CC1(OC(=O)C2CCCC2)C(=O)C=C2C=C(c3ccsc3)N(Cc3ccco3)C=C2C1=O (configuration not stated)	0.3%	25.1µM*	?	-2.1%
N#Cc1ccccc1NC(=O)C(=O)NCC(c1cccnc1)N1CCN(c2ccccc2)CC1 (configuration not stated)	23.1%	5.8%	.	.
COc1ccc(C2C(C(=O)/C=C/c3ccco3)=C(O)C(=O)N2CCN2CCOCC2)cc1 (configuration not stated)	?	14.1µM*	?	-2.6%
COc1cccc(-n2c(SCC(=O)Nc3ccc4c(c3)OCO4)nc3c([nH]c4ccccc43)c2=O)c1	4.1%	12.0%	.	.
Cc1ccc(C(=O)CSC2=C(C#N)C(c3ccco3)C3=C(CCCC3=O)N2)cc1 (configuration not stated)	?	?	-4.7%	?
CCOC(=O)c1c(-c2ccc(C)o2)csc1NC(=O)CN1CCCCC1	-0.8%	8.91µM*	-3.8%	-20.2%[11.4 µM]
CCOc1ccc(NC(=O)c2c(NCc3cc(OC)c(OC)cc3OC)sc3c2CCCC3)cc1	-6.9%	-27.1%	.	.
COc1cccc(-c2nc(CS(=O)(=O)CC(=O)NC3CCC(C)CC3)c(C)o2)c1 (configuration not stated)	?	-16.8%	10.7%	96.4%
CC(C)[C@@]1(NC(=O)[C@@H]2C=C3c4cccc5[nH]cc(c45)C[C@H]3N(C)C2)O[C@@]2(O)[C@@H]3CCCN3C(=O)[C@H](Cc3ccccc3)N2C1=O	-10.7%	8.91µM*	?	58.1%
CCc1cccc(C)c1NC(=O)c1nc2ccccc2nc1N1CCCCC1	-0.1%	-5.8%	.	.
CCN(C(=O)COC(=O)c1cc(-c2ccc(C)o2)nc2ccccc12)C1CCS(=O)(=O)C1 (configuration not stated)	-2.5%	25.1µM*	-19.0%	146.6%
Cc1ccccc1Nc1nc(N)nc(COC(=O)/C=C/c2ccco2)n1	?	12.6µM*	-2.8%	-14.7%[11.4 µM]
COc1ccc(N2C(=O)CC(Sc3nccc(C)n3)C2=O)cc1 (configuration not stated)	-4.9%	-25.2%[11.4 µM]	-0.4%	-4.3%
COc1ccc(N(CCC(=O)Nc2ccccc2F)S(=O)(=O)c2ccc(C)cc2C)cc1	-3.3%	5.8%	.	-0.2%
CCNC(=O)CSc1nnc(C2CC2)n1-c1ccccc1	1.1%	6.4%	4.1%	-3.5%

Screening results from PubChem.
